# Source: PubChem (The Scripps Research Institute Molecular Screening Center)
# Compounds with a hit are over-represented: about 1.8% of the library has one in this group of screens.
# PME-1 inh: PME-1 (human) inhibition; Q9Y570; recombinant PME-1, FP-Rh probe fluorescence polarization; inhibition, % at 5.9 µM; 0.53% of 320,000 active; AID 2130;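 active = inhibition above the campaign mean of all compounds plus 3 SD, cut at about 26% in these data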;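 note: competitive labeling of PME-1 active site by serine hydrolase directed probe; 0% = PME-1 with DMSO and 100% = wells lacking PME-1 enzyme; inhibitors block probe labeling so polarization falls and inhibition rises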
# Fam108B inh: Fam108B inhibition, counter-screen for RBBP9 inhibitors | recombinant Fam108B, FP-Rh probe fluorescence polarization | inhibition, % at 9.51 µM | 0.33% of 300,000 active | AID 1947;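 active = inhibition above the screen mean inhibition plus 3 SD, computed separately per campaign, cut at about 18% in these data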;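 note: inhibitors lower polarization as less probe binds the enzyme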
# LYPLA1 inh: counter-screen for PME1 inhibitors: inhibitors of human LYPLA1; inhibition, % at 5.9 µM; recombinant LYPLA1, FP-Rh probe fluorescence polarization; AID 2174; O75608; 0.16% of 320,000 active;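 active = inhibition above the mean of all tested compounds plus 3 SD, set per campaign, cut at about 14% in these data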;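 note: inhibitors block serine hydrolase probe labeling of LYPLA1 so polarization falls; 0% = enzyme with DMSO and 100% = wells lacking LYPLA1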
# Target sequence (O75608 whole entry, looked up): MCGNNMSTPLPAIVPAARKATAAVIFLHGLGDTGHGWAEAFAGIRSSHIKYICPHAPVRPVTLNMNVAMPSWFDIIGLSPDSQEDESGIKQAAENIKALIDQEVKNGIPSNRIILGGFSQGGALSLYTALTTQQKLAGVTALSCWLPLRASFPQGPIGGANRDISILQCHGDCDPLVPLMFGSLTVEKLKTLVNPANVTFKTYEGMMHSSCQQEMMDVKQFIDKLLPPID
# GSTO1 counter: GSTO1 inhibition, counter-screen for RBBP9 inhibitors; AID 1974; 1.1% of 300,000 active; recombinant GSTO1, activity-based probe fluorescence polarization; inhibition, % at 5.96 µM; P78417;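 active = inhibition above the campaign mean inhibition plus 3 SD, cut at about 35% in these data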;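 note: 0% = GSTO1-1 with DMSO and 100% = wells lacking GSTO1-1 enzyme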
# Target sequence (P78417 whole entry, looked up): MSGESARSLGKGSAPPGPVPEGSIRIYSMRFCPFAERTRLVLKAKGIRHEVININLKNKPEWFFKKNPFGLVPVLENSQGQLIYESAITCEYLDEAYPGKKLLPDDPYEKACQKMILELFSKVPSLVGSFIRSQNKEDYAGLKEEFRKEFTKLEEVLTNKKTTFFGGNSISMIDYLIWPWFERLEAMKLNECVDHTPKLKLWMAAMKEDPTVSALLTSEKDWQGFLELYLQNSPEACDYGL
# PAD4 FP inh: inhibitors of human PAD4. AID 485272. 0.41% of 330,000 active. Q9UM07. recombinant PAD4, RCA probe fluorescence polarization. inhibition, % at 6.36 µM;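 active = percent inhibition above a cutoff equal to the mean of all tested compounds plus 3 SD, cut at about 15% in these data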;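 note: 0% = PAD4 with RCA probe and DMSO and 100% = probe without PAD4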
# LYPLA2 inh: counter-screen for PME1 inhibitors: inhibitors of human LYPLA2; 0.38% of 320,000 active; recombinant LYPLA2, FP-Rh probe fluorescence polarization; AID 2177; inhibition, % at 5.9 µM; O95372;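 active = inhibition above the screen-wide mean plus 3 SD, limit set per campaign, cut at about 26% in these data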;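 note: 0% = LYPLA2 with DMSO and 100% = wells lacking LYPLA2 enzyme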
# * hit, by the source's call; nt = not tested or not shown.
SMILES,PME-1 inh,Fam108B inh,LYPLA1 inh,GSTO1 counter,PAD4 FP inh,LYPLA2 inh
C/C(=N/Nc1nc(-c2ccccc2F)nc2ccccc12)c1ccccc1O,26*,7,-15,6,-5,-14
CC(=O)NCc1ccc(C(=O)CCl)s1,-8,-1,1,78*,1,-2
CC(=O)c1ccc(NC(=O)CC2Nc3cccc4cccc(c34)NC2=O)cc1 (configuration not stated),12,7,-6,41*,-8,-3
Cc1ccc(N)cc1O,-3,nt,3,nt,-12,-2
Cc1ccc(S(=O)(=O)Oc2cccc(/C=N/Nc3ccc(C(=O)O)cc3)c2)cc1,31*,18,5,-8,-3,10
COc1cccc(Nc2nc(-c3ccc(O)cc3)cs2)c1,10,9,-3,-5,2,-2
C=CCn1c(SCC(=O)OCC)nc2cc(C(=O)NCc3ccco3)ccc2c1=O,2,-1,-8,5,1,-13
COc1ccc(OC)c(/C=N/NC(=O)CCc2ccc(O)c(O)c2)c1,-7,6,-2,36*,3,-2
COc1ccc(-c2ccc(-c3nc4c(c(=O)[nH]c(=O)n4Cc4ccccc4)n3C)o2)c([N+](=O)[O-])c1,3,1,-5,4,-3,-6
COc1cc(O)ccc1/C=N/NC(=O)c1ccc([N+](=O)[O-])cc1,-2,-3,5,11,-1,3
Cc1cccn2c(=O)c(/C=C(\C#N)C(=O)NCc3ccco3)c(N3CCOCC3)nc12,0,0,0,5,3,-3
CCOC(=O)C1(C)NC(c2ccc(OC)cc2OC)C2C(=O)N(c3cccc(OC)c3)C(=O)C21 (configuration not stated),2,5,-1,-7,-2,3
Cc1ccc(C(=O)Cn2cnc3ccccc3c2=O)cc1,-1,-6,-4,3,-2,24
Cc1ccc(Cl)cc1N1CCN(C(=O)Cc2ccc(-n3c(=O)[nH]c4ccsc4c3=O)cc2)CC1,4,6,2,3,4,34*
CCn1nc(C)c([N+](=O)[O-])c1C(=O)NNC(=O)c1ccc(Cl)cc1,-5,-6,0,2,-1,1
O=C1CN(C(=O)c2ccccc2F)C(c2ccccc2)c2cc(F)ccc2N1 (configuration not stated),30*,1,2,3,1,9
O=C1N/C(=N\c2ccccn2)SC1Cc1ccccc1Cl (configuration not stated),1,2,0,5,2,-5
Cc1ccc(S(=O)(=O)Nc2cc(C(C(=O)OC(C)C)C(=O)C(F)(F)F)c(O)c3ccccc23)c(C)c1 (configuration not stated),11,5,-7,44*,8,-15
N#Cc1c(N)n(CCOC(=O)c2cccc([N+](=O)[O-])c2)c2nc3ccccc3nc12,31*,0,-1,20,1,-1
COc1cc([C@@H]2Oc3cc(C4Oc5cc(O)cc(O)c5C(=O)[C@H]4O)ccc3O[C@H]2CO)ccc1O (some centres not stated),-1,8,-3,18,-4,50*
Cc1cc(OC(C)C(=O)Nc2ccccc2C(=O)N2CCCC2)ccc1Cl (configuration not stated),6,-2,3,5,2,6
CCOC(=O)N1CCN(S(=O)(=O)N2CCCC(C(=O)NCCCN3CC(C)CC(C)C3)C2)CC1 (configuration not stated),-9,-1,1,3,-1,-2
CCN1C(=O)c2ccccc2S(=O)c2ccc(C(=O)NCc3ccccn3)cc21 (configuration not stated),6,2,4,37*,4,7
COc1cc(OC)c(NC(=S)Nc2cc(Cl)cc(Cl)c2)cc1Cl,9,21*,-14,-9,-1,-10
COc1ccc(N2CCN(/C(=N\S(=O)(=O)c3ccccc3)Nc3nc(C)cc(C)n3)CC2)cc1,3,0,-2,1,0,0
SMILES,PME-1 inh,Fam108B inh,LYPLA1 inh,GSTO1 counter,PAD4 FP inh,LYPLA2 inh
CC(=O)c1c(C)[nH]c(C(=O)Nc2nc(-c3ccc(Cl)cc3)cs2)c1C,51*,-6,-2,-5,3,-2
O=C(Nc1ccccc1C(=O)O)c1cc(S(=O)(=O)N2CCCCC2)c(Cl)cc1Cl,-4,0,1,36*,3,-1
Oc1ccc(/C=N/Nc2ccnc3cc(Cl)ccc23)c(O)c1,27*,4,-2,9,-4,3
O=C(CCCCl)NC1=NN(c2ccccc2)C(=O)C1,1,1,0,19,-9,4
Cc1ccc(C(=O)NCC(=O)OCCCOC(=O)CNC(=O)c2ccc(C)cc2)cc1,-4,-3,2,2,0,1
Cc1ccc(C(=O)Sc2cccccc2=O)cc1,1,1,4,37*,1,8
O=c1[nH][nH]c2cc(=O)n(-c3cccc(C(F)(F)F)c3)nc12,37*,5,2,25,-2,2
Brc1ccc(/C=N/Nc2nc3ccccc3o2)cc1,31*,-6,-3,-3,-7,4
CCN(CC)S(=O)(=O)c1cccc(C(=O)N/N=C/c2cccc(O)c2O)c1,14,0,-5,43*,-12,1
COc1ccc(C)cc1NC(=O)C1CCN(S(C)(=O)=O)CC1,-9,1,-1,4,-5,-1
C/C(=N/Nc1ccnc2cc(Cl)ccc12)c1ccc(O)cc1,33*,10,-10,-8,0,-2
CCCCn1c(N)c(N(CCC(C)C)C(=O)C2CC(=O)N(CCc3ccc(OC)c(OC)c3)C2)c(=O)[nH]c1=O (configuration not stated),-2,-2,0,7,1,3
COc1ccc2c(c1)[nH]c1c(N3CCN(Cc4ccc5c(c4)OCO5)CC3)ncnc12,26*,10,-6,-10,0,2
COC(=O)CCCC1=CC2=C(c3ccccc3)C(=O)C(C)(OC(=O)C3CCCC3)C(=O)C2=CN1c1ccccc1 (configuration not stated),1,0,-4,35*,-8,-3
Cc1cc(C)n2c(SCC(=O)Nc3cccc(S(N)(=O)=O)c3)nnc2n1,nt,nt,nt,nt,-4,nt
Cc1ccc2nc(Cl)c3nnnn3c2c1,0,-3,1,-14,22*,6
O=C1c2sc3nc4n(c(=O)c3c2CCC1Br)CCCCC4 (configuration not stated),-3,-4,-7,55*,-2,-12
O=P(Cc1ccccc1)(c1ccccc1)c1ccccc1,-6,0,2,3,-2,1
CC(C)c1nnc(SCC(=O)Nc2ccc3c(c2)OCCO3)n1C,-3,5,3,3,2,-2
O=C1c2ccccc2C(=O)N1c1cccc(-c2csc(Nc3ccc4c(c3)OCO4)n2)c1,20,21*,-19,62*,-1,-6
Cc1cc(C(=O)OCC(=O)Nc2ccccc2C(F)(F)F)on1,nt,nt,nt,nt,1,nt
COC(=O)c1cccc(N2CCCC2=O)c1,4,-2,-1,-5,-7,4
